In experiment [1] the target is T1, Aspartate--tRNA(Asp/Asn) ligase (Mycobacterium tuberculosis (strain ATCC 25618 / H37Rv)) (UniProt P9WFW3). Note: in the data most compounds retested in dose-response had high values.
T1 sequence (whole entry): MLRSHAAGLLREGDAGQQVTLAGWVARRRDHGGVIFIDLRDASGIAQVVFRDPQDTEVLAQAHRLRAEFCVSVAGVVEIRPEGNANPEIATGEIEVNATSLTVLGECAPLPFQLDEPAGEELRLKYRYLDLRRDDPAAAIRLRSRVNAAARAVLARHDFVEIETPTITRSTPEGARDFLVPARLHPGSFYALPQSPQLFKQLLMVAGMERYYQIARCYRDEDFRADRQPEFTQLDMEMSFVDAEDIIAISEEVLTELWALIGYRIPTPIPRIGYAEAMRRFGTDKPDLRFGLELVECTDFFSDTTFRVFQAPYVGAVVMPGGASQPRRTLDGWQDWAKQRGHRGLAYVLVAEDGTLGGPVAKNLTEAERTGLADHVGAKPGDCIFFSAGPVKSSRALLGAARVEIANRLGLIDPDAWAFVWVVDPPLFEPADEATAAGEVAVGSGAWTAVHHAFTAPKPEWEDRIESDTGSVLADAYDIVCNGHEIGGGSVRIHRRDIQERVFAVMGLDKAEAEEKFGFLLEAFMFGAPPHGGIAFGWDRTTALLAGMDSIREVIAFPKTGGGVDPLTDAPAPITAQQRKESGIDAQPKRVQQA
Briefly: Assay for Asp RNA synthetase-1 from Mycobacterium tuberculosis. The format is functional. Further details: scale not given: direction of the effect not stated beside the values. As to conditions: 30 µM.

Experiment [2] concerns the target Shiga toxin 2 (Escherichia coli O157:H7) (UniProt P09385+P09386). The experiment can be described thus: E. coli 0.157:H7 Shiga Toxin SOP - stx2 screening assay. The format is functional. Further details: scale not given: direction of the effect not stated beside the values. Particulars: 30 µM.

Take `c1coc(CN2CCCC3(COCCN(Cc4c[nH]nn4)C3)C2)c1` (stereo not given): the results for the Percent Effect in experiment [1] and in experiment [2] were 2.45% and 4.89%, respectively.

`CC(=O)N1CCN([C@@H]2CC[C@@H](NC(=O)c3cncc(C)c3)[C@H]2O)CC1`: the values for the Percent Effect in experiment [1] and in experiment [2] were -1.5% and -14%, respectively.

As to `O=C(CS(=O)(=O)c1ccccc1Cl)NC1CCCCNC1=O` (stereo not given), the Percent Effect was -8.65% in experiment [1] and 4.72% in experiment [2].

With `COCCC(=O)N1CC[C@@H]2O[C@@H](C)C[C@H]2C1`, the Percent Effect was -0.28% in experiment [1] and -0.0436% in experiment [2].

In the case of `COCCN1CCN(C(=O)C2CC=CC2)Cc2cccnc21`, the results for the Percent Effect in experiment [1] and in experiment [2] were -1.63% and -23.9%, respectively.

As for `CC(=O)N1CCC(c2cc(C(F)(F)F)n3ccnc3n2)CC1`, the Percent Effect in experiment [1] was 6.9%; in experiment [2], -9.96%.

As to `COc1ccc(Cl)cc1NCC(=O)NCCNc1cnccn1`, the Percent Effect in experiment [1] was -0.88%; in experiment [2] it was 25.1%.

Turning to `CC(=O)NC1CCCN(C(=O)NCc2ccc(-c3ccn[nH]3)cc2)C1` (stereo not given), the Percent Effect in experiment [1] was -1.85%; in experiment [2], 1.62%.

Take `Cc1csc(N2CCCN(C(=O)C(C(C)C)n3cncn3)CC2)n1` (stereo not given): the Percent Effect in experiment [1] is -2.24%; in experiment [2], 15.4%.

For the molecule `Cc1nnc(C(C)NCC2(c3c(F)cccc3F)CCCC2)o1` (stereo not given), the Percent Effect in experiment [1] is -1.77%; in experiment [2], 9.79%.

For the molecule `O=C(NS(=O)(=O)c1ccccc1Cl)c1cccc2c1OCCO2`, the results for the Percent Effect in experiment [1] and in experiment [2] were -6.15% and -2.92%, respectively.

As for `CN1CCOC(CNC(=O)Cc2ccccc2F)C1` (stereo not given), the Percent Effect in experiment [1] is -1.99%; in experiment [2] it was -8.98%.

As for `O=C(N1CCCO1)[C@@]12CCO[C@@H]1CCN(C1CCCCC1)C2`, the Percent Effect was -5.76% in experiment [1] and -31.5% in experiment [2].

Take `COCCC(=O)N1CCC(c2noc3nc(C)cc(C(F)(F)F)c23)CC1`: the Percent Effect turned out to be 1.68% in experiment [1] and 8.3% in experiment [2].

Regarding `CCN(CC1CCOC1)C(=O)Nc1ccc(OC)nc1` (stereo not given), the Percent Effect is 4.72% in experiment [1] and -156% in experiment [2].

`Cn1ccnc1CC1CCCN(C(=O)Nc2cccn(C)c2=O)C1` (stereo not given): the Percent Effect in experiment [1] was 2.75%; in experiment [2], -3.01%.

Take `CC(NC(=O)NCc1ccc(Cl)cc1)c1ccccn1` (stereo not given): the results for the Percent Effect in experiment [1] and in experiment [2] were 0.364% and -27.4%, respectively.

With `CC1CCN(S(=O)(=O)c2cccn(CC(=O)NC3CCCC3)c2=O)CC1`, the Percent Effect in experiment [1] was -2.16%; in experiment [2], 1.09%.

Turning to `Cc1nc2c(c(C)c1CC(=O)Nc1cccc(C#N)c1)c(=O)[nH]n2C`, the Percent Effect in experiment [1] was found to be 4.67%; in experiment [2], 5.09%.

Take `Cc1ccc(C)c(NC(=O)Nc2c[nH]c(=O)[nH]c2=O)c1`: the values for the Percent Effect in experiment [1] and in experiment [2] were -1.44% and 2.86%, respectively.

In the case of `COc1ccc(CCN2CCN(C(=O)c3scnc3C)CC2)cc1`, the Percent Effect in experiment [1] stood at 0.928%; in experiment [2], 0.201%.

On to `Cc1nccn1-c1cccc(C2CCCN2S(=O)(=O)c2cn(C)cn2)n1` (stereo not given), for which the Percent Effect in experiment [1] is 12.1%; in experiment [2] it was 45.9%.

`Cc1n[nH]cc1C(=O)N1CCCC(n2nnc3cc(F)ccc32)C1` (stereo not given): the Percent Effect in experiment [1] is -7.43%; in experiment [2], -9.56%.

Consider `Cc1[nH]nc(CCC(=O)N2CCCC(OCc3cccnc3)C2)c1C` (stereo not given), for which the Percent Effect was -6.25% in experiment [1] and 20% in experiment [2].

Regarding `CCOC(=O)c1sc(NC(=O)CN(C)S(C)(=O)=O)c(C#N)c1C`, the Percent Effect in experiment [1] is -4.94%; in experiment [2], 2.91%.

For the molecule `CCN(Cc1ccco1)C(=O)c1cc(OC)c2c(c1)OCCO2`, the Percent Effect in experiment [1] is 3.71%; in experiment [2] it was -2.41%.

With `CC(C)CN1CCN(Cc2nc3ccccc3[nH]2)[C@H]2CS(=O)(=O)C[C@H]21`, the Percent Effect is 4.05% in experiment [1] and -16.9% in experiment [2].

Take `CN(C)c1ncc(-c2cc(C(=O)O)n(CC3CC3)c2)cn1`: the Percent Effect in experiment [1] stood at 0.577%; in experiment [2], 2.77%.

As for `c1cn2c(n1)CN(CC1CC1)CC(CN1CCOCC1)C2` (stereo not given), the Percent Effect in experiment [1] is 11.1%; in experiment [2] it was -18%.

Take `CN(C)CC(=O)N1CCC2(CC1)CN(c1ccsc1)C(=O)CO2`: the Percent Effect in experiment [1] was 5.4%; in experiment [2], -4%.

In the case of `CC(C)Cc1nc(OCC(N)=O)c(C#N)c2c1CCC2`, the Percent Effect was 2.64% in experiment [1] and -13.7% in experiment [2].

For the molecule `Cn1ccnc1CN1CCCC(Cc2ccccn2)C1` (stereo not given), the Percent Effect in experiment [1] is -2.49%; in experiment [2], -6.98%.

As to `O=C(Nc1cccc(CNCc2csc(Br)c2)c1)C1CC1`, the Percent Effect in experiment [1] is -0.759%; in experiment [2], -73.7%.

Consider `Cc1nn(C)c(N2CCOCC2)c1CNC(C)c1ccco1` (stereo not given), for which the Percent Effect was -3.01% in experiment [1] and 5.98% in experiment [2].

Turning to `CCOc1ncccc1NC(=O)N1CCc2ccccc2C1`, the Percent Effect in experiment [1] was found to be 19.1%; in experiment [2], 3.47%.

For the molecule `CCn1cc(CN2CCCC(c3[nH]ncc3S(C)(=O)=O)C2)cn1` (stereo not given), the Percent Effect in experiment [1] is -1.6%; in experiment [2], -18.8%.

On to `CN(C(=O)C1CSCN1S(=O)(=O)c1ccc(F)cc1)C1CC1` (stereo not given), for which the Percent Effect in experiment [1] was -0.268%; in experiment [2], 7.34%.

On to `Cn1nc2c(cc1=O)CN(CC(=O)Nc1ccc(Cl)cn1)CC2`, for which the Percent Effect in experiment [1] is 48.3%; in experiment [2] it was -4.57%.

As to `C=Cn1ncc(CN2C[C@@H]3CCCN3C[C@@H]2Cc2ccccc2)c1C`, the Percent Effect in experiment [1] is -6.18%; in experiment [2], 2.92%.

With `COc1ccc(OC)c(CNCCc2cc(F)cc3c2OCOC3)c1`, the Percent Effect in experiment [1] is 4.49%; in experiment [2], 7.51%.

For the molecule `Cc1cccc(Cn2c3c(ccc2=O)CCN(Cc2ccoc2)CC3)n1`, the Percent Effect is 2.51% in experiment [1] and 2.55% in experiment [2].

Consider `COCCC(=O)N1CCC2(CN(Cc3ccc(OC)c(F)c3)C2)C1`, for which the Percent Effect in experiment [1] was -0.524%; in experiment [2], -4.43%.

As to `c1cncc(C2COC3(CCN(CC4CC4)CC3)C2)c1` (stereo not given), the values for the Percent Effect in experiment [1] and in experiment [2] were -0.915% and -13.1%, respectively.

As for `COCCO[C@H]1CCN(C(=O)C2CCOCC2)[C@H]1Cc1ccncc1`, the values for the Percent Effect in experiment [1] and in experiment [2] were 4.84% and -17.6%, respectively.

Turning to `CN1CCN(c2nc(O)c3c(-c4ccccn4)ccnc3n2)CC1`, the Percent Effect in experiment [1] is -3.26%; in experiment [2], 7.03%.

`Cc1cc(C)c(CNC(=O)N(C)Cc2sccc2C)c(=O)[nH]1`: the figures for the Percent Effect in experiment [1] and in experiment [2] were 2.05% and 33.8%, respectively.

With `CC(C)Oc1ccc(CNC(=O)CC(F)(F)F)cc1F`, the Percent Effect in experiment [1] was -4.64%; in experiment [2], 33.4%.

As for `Cc1nc(COC[C@@H]2CC[C@H]3[C@H](CCN3S(C)(=O)=O)O2)cs1`, the Percent Effect in experiment [1] worked out at 6.16%; in experiment [2], 1.49%.

As to `Cc1ccc(CNC2CCCc3c2cnn3C)s1` (stereo not given), the Percent Effect in experiment [1] was -2.88%; in experiment [2] it was 1.56%.

Consider `CNc1cc(C2CCCN2C(=O)c2ccc3oc(=O)n(C)c3c2)ccn1` (stereo not given), for which the Percent Effect in experiment [1] is 4.04%; in experiment [2], 7%.

The values are drawn from ChEMBL document CHEMBL3988442, “University of Dundee, Small-Polar-MMV Screening Library” (2021).
